BAZ2B inh – qHTS Assay for Inhibitors of BAZ2B | Bromodomain adjacent to zinc finger domain protein 2B (Homo sapiens), Q9UIF8 | AlphaScreen BAZ2B-H3K14Ac peptide displacement | Potency, µM (series often up to 114 µM), hits mostly inhibitors | 360,000 tested, 4.4% active; further: nearly all actives have a fitted effect of over 60% in size
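BAZ2B 50 nM plus b-H3(5-23)K14Ac 50 nM, PBS pH 7.4/0.01% Tween-20, 30 min RT; compound added (max 110 uM), 30 min RT; streptavidin donor/Ni-chelate acceptor beads 10 ug/mL final, 20 min dark; AlphaScreen read.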
PLK1 PBD inh – qHTS for Inhibitors of PLK1-PDB (polo-like kinase 1 - polo-box domain): Primary Screen | Potency, µM, usual class: inhibitors | Serine/threonine-protein kinase PLK1 (Homo sapiens), P53350 | 360,000 tested, 2.8% active | Plk1 PBD binding of FITC phosphopeptide, fluorescence polarization; further: series mostly up to about 57 µM; nearly all actives have a fitted effect of over 65% in size
Target sequence (P53350 whole entry, looked up, the tested form may be a part): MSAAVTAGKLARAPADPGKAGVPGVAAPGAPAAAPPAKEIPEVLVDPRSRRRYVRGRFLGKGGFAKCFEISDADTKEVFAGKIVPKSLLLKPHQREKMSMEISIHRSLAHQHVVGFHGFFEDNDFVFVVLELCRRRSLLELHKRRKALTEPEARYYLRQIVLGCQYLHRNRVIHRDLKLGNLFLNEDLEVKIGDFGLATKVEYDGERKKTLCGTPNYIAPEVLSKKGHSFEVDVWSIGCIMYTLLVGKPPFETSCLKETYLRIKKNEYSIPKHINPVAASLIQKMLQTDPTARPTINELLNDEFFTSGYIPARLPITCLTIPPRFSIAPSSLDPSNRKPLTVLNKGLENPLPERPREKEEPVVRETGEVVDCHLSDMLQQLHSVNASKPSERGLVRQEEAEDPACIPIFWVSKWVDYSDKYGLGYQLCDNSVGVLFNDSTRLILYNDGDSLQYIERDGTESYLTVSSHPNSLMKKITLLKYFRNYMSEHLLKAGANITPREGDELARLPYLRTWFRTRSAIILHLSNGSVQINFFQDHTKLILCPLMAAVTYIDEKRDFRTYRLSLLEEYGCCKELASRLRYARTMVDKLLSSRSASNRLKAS
G9a block – qHTS Assay for Inhibitors of Histone Lysine Methyltransferase G9a; G9a H3K9 monomethylation, AlphaScreen, 2 h; Potency, µM (highest dose often 102 µM), most hits filed as inhibitors; 350,000 tested, 8.8% active; AID 504332, 2011; further: nearly all actives have a fitted effect of over 75% in size
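Readings reflect AlphaScreen signal from monomethyl-H3K9 antibody detection. HMT at 20 nM; substrate b-H3K9 500 nM; cofactor SAM 20 uM; 2 h RT reaction; compounds tested as titrations in qHTS with 15 min preincubation.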
PI5P4Ka inh – qHTS for Inhibitors of phosphatidylinositol 5-phosphate 4-kinase (PI5P4K). Phosphatidylinositol 5-phosphate 4-kinase type-2 alpha (Homo sapiens), P48426. PI5P4Kalpha enzyme, ADP-Glo luminescence, 60 min; hits give low values. max response, %. 330,000 tested, 1.2% active. AID 652105, 2013; active means max response of -50% or lower; inconclusive means between -30% and -50%; inactive means -30% or higher; further: value at the top dose of about 77 µM
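Human PI5P4Kalpha with substrate in 0.038 M HEPES pH 7.4, 0.28 mM EGTA, 0.1% CHAPS, 5% DMSO; reaction started with 5 microM ATP (final), 60 min at room temperature. ADP formed read by ADP-Glo luminescence.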
HP1b binding inh – HTS for Inhibitors of HP1-beta Chromodomain Interactions with Methylated Histone Tails; AlphaScreen HP1-beta / biotin-H3K9me3 peptide binding; Potency, µM (titrated, usually from 114 µM), most hits filed as inhibitors; 390,000 tested, 0.56% active; AID 540317, 2011; further: nearly all actives have a fitted effect of over 70% in size
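Compound inhibition of the preformed complex between 50 nM HP1-beta and 50 nM biotinylated H3K9me3 peptide was read by AlphaScreen. Buffer was PBS pH 7.4 with 0.01% Tween-20. Incubations ran 30 min at room temperature, with 10 ug/mL donor/acceptor beads.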
JMJD2A Tudor – qHTS Assay for Inhibitors of JMJD2A-Tudor Domain; AlphaScreen JMJD2A-Tudor / H3K4me3 peptide binding; 390,000 tested, 4.4% active; Potency, µM (titrated, usually from 114 µM), actives largely listed as inhibitors; further: nearly all actives have a fitted effect of over 50% in size
Hits are given with their value; [ ] = dose if it differs, or a comment. Rows were chosen to be rich in hits. Some 12% of all compounds tested hit in one or more screens of this group. Unless noted, the call rests on the fitted dose curve; in most records, active means well fitted curve in the direction sought with a large enough effect; inconclusive means small, poorly fitted or top-dose-only effect, or another doubt; inactive means no such curve, though single readings can be large; an effect the other way counts as inactive or inconclusive.

For O=C(NCC1CCCO1)c1cc(-c2ccncc2)nc2ccccc12 (stereo not drawn) the results were BAZ2B inh inactive, PLK1 PBD inh inactive, G9a block inactive, PI5P4Ka inh inactive, HP1b binding inh inactive and JMJD2A Tudor inactive.
O=C(CCl)N1CCN(S(=O)(=O)c2ccc3ccccc3c2)CC1 was read as BAZ2B inh inactive, PLK1 PBD inh inactive, G9a block inactive, PI5P4Ka inh inactive, HP1b binding inh inactive and JMJD2A Tudor inactive.
CCc1ccc2c(CN3CCN(S(=O)(=O)c4ccc5c(c4)OCCO5)CC3)cc(=O)oc2c1 was read as BAZ2B inh inactive, PLK1 PBD inh inactive, G9a block inconclusive, HP1b binding inh inactive and JMJD2A Tudor inactive.
Screening O=C(O)c1cc2c(cn1)[nH]c1ccccc12 returned BAZ2B inh 4µM, PLK1 PBD inh inactive, G9a block inactive, PI5P4Ka inh inactive, HP1b binding inh inactive and JMJD2A Tudor 7.1µM.
`CCOc1ccc(-c2cc3nc(C4CCN(C(=O)OC(C)(C)C)CC4)c(C(=O)Nc4cccc(Cl)c4C)cn3n2)cc1` gave BAZ2B inh inactive, G9a block inactive, HP1b binding inh inactive and JMJD2A Tudor inactive.
`COc1ccc(NC2CCCN(C(=O)CSc3ccccc3)C2)cc1OC` (stereo not drawn) gave BAZ2B inh inconclusive, PLK1 PBD inh inactive, PI5P4Ka inh inactive, HP1b binding inh inactive and JMJD2A Tudor inactive.
CCCCCCCCCCOCCC(=O)O was read as G9a block inactive.
`Fc1ccc(CN2CCN(C(c3ccccc3)c3ccccc3)CC2)cc1` gave BAZ2B inh 50µM, PLK1 PBD inh inactive, G9a block 32µM, PI5P4Ka inh inactive, HP1b binding inh inconclusive and JMJD2A Tudor 22µM.
Screening CC1=C(CC(=O)c2ccccc2)C(=O)c2ccccc2C1=O returned BAZ2B inh 22µM, PLK1 PBD inh inactive, G9a block 32µM, PI5P4Ka inh inactive, HP1b binding inh inconclusive and JMJD2A Tudor 35µM.
`CCOc1ccc(N(CC(=O)NC2CCCCC2)S(=O)(=O)c2ccccc2)cc1` gave BAZ2B inh inactive, PLK1 PBD inh inactive, G9a block inconclusive, PI5P4Ka inh inactive, HP1b binding inh inactive and JMJD2A Tudor inactive.
CCOC(=O)c1cnc2ccc(C)cc2c1Nc1ccc(N(CC)CC)cc1 was read as BAZ2B inh 3.55µM, G9a block 4.47µM, HP1b binding inh 10µM and JMJD2A Tudor 12.6µM.
`CC(C)NC(=O)N1Cc2cc(C(=O)NC3CCCC3)nc(-c3cccc(-c4cccnc4)c3)c2[C@@H]1CCO` gave PLK1 PBD inh inactive and PI5P4Ka inh inactive.
`COc1ccc(N2CCN(C(=O)c3cccc(S(=O)(=O)N4CCc5ccccc54)c3)CC2)cc1` gave PLK1 PBD inh inactive, PI5P4Ka inh inactive, HP1b binding inh inconclusive and JMJD2A Tudor 40µM.
Screening COc1ccccc1NC(=O)C(C)OC(=O)c1cccc(-n2cnnn2)c1 (stereo not drawn) returned BAZ2B inh inactive, PLK1 PBD inh inactive, G9a block inactive, PI5P4Ka inh inactive, HP1b binding inh inactive and JMJD2A Tudor inactive.
`Cc1ccc(C(=O)CCC(=O)Nc2cccc(C)c2)cc1` gave BAZ2B inh inactive, PLK1 PBD inh inactive, PI5P4Ka inh inactive, HP1b binding inh inactive and JMJD2A Tudor inactive.
`O=[N+]([O-])c1ccc(N2CCN(C(=S)c3cccc([N+](=O)[O-])c3)CC2)cc1` gave BAZ2B inh 56µM, PLK1 PBD inh 2.4µM, G9a block 2µM, PI5P4Ka inh inconclusive, HP1b binding inh 11µM and JMJD2A Tudor inconclusive.
Screening COc1ccc(-c2csc3nc(-c4cccnc4)nc(Cl)c23)cc1OC returned BAZ2B inh inactive, PLK1 PBD inh 27µM, G9a block inconclusive, PI5P4Ka inh inactive, HP1b binding inh inactive and JMJD2A Tudor inactive.
For Cc1cccc(OCCCCCNCCO)c1 the results were BAZ2B inh inactive, PLK1 PBD inh inactive, G9a block inactive, HP1b binding inh inactive and JMJD2A Tudor inactive.
O=C(COc1ccc(Cl)cc1Cl)NCc1ccco1 was read as BAZ2B inh inactive, PLK1 PBD inh inactive, G9a block 56µM, PI5P4Ka inh inactive, HP1b binding inh inactive and JMJD2A Tudor inactive.
`CC(=O)c1ccc(OCCCC(=O)n2nnc3ccccc32)cc1` gave BAZ2B inh inactive, PLK1 PBD inh 21µM, G9a block inactive, PI5P4Ka inh inactive, HP1b binding inh inactive and JMJD2A Tudor 79µM.
Screening O=C(COc1cccc(F)c1)Nc1nc(-c2ccccn2)cs1 returned PLK1 PBD inh 11µM and PI5P4Ka inh inconclusive.
Clc1ccc(OCCCn2cncn2)cc1Cl was read as BAZ2B inh 22µM, PLK1 PBD inh inactive, G9a block 10µM, PI5P4Ka inh inactive, HP1b binding inh inactive and JMJD2A Tudor 8.9µM.
Screening COc1ccc(NC(=O)CC(C)NCCCN2CCCC2=O)cc1 (stereo not drawn) returned BAZ2B inh inconclusive, PLK1 PBD inh inactive, G9a block 56µM, PI5P4Ka inh inactive, HP1b binding inh inconclusive and JMJD2A Tudor 18µM.
For CC(=O)Nc1ccc(Nc2nc3ccc(C)cc3n3nnnc23)cc1 the results were BAZ2B inh inactive, G9a block inactive, HP1b binding inh inactive and JMJD2A Tudor inactive.
For N#CC1=C(N)C(C#N)(C#N)C(c2cccnc2)C2COCC=C12 (stereo not drawn) the results were BAZ2B inh inactive, PLK1 PBD inh inactive, G9a block inconclusive, PI5P4Ka inh inactive, HP1b binding inh inactive and JMJD2A Tudor inactive.
`CCOC(=O)c1c(-c2cccs2)csc1N` gave BAZ2B inh inactive, PLK1 PBD inh inconclusive, G9a block 50µM, PI5P4Ka inh inactive, HP1b binding inh inconclusive and JMJD2A Tudor inactive.
`c1ccc(-c2nnc(N3CCCC3)nc2-c2ccccc2)cc1` gave BAZ2B inh inactive, PLK1 PBD inh inactive, G9a block inactive, PI5P4Ka inh inactive, HP1b binding inh inactive and JMJD2A Tudor inactive.

Source: PubChem BioAssay (National Center for Advancing Translational Sciences (NCATS))
